# Test results: PMC7862700, “An all-to-all approach to the identification of sequence-specific readers for epigenetic DNA modifications on cytosine”
# Legend:
# Assay in all cases: DAPPL (digital affinity profiling via proximity ligation, sequencing); 10 mM Tris-HCl pH 7.5, 50 mM NaCl, 1 mM DTT, 4% glycerol, room temperature, 30 min; GST-TFs on glutathione beads, 16-mer random dsDNA library, 0.1% formaldehyde crosslink after washing; high values mean tight binding
# Details in all cases: protein: recombinant; tags: N-terminal GST; dsDNA, one strand shown
# FLI1 = biological target: T1, FLI1 (Homo sapiens, UniProt Q01543 1-452)
# T1 sequence: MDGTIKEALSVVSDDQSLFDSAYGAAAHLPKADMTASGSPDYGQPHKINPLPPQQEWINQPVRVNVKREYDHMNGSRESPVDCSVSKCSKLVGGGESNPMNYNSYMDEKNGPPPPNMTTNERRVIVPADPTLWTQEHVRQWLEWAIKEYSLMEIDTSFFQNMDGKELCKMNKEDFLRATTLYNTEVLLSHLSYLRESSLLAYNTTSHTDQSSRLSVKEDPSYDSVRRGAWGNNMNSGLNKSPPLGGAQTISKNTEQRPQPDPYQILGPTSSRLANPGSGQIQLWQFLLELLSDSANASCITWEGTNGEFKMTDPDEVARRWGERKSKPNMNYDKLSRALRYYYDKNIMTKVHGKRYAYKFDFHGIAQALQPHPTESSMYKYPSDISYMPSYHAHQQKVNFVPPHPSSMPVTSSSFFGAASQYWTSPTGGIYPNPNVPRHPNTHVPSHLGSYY
# Summary of the method: (§1)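 Human transcription factors carrying a GST fusion were produced in yeast, bound to glutathione beads, tagged with DNA barcodes and pooled together with a tag-only sample. Each pool was held with 200 nmole of a random double-stranded 16-mer DNA library in Tris/NaCl/DTT/glycerol buffer for 30 min at room temperature, then washed, crosslinked in 0.1% formaldehyde, proximity-ligated with BsaI/T4 ligase (1 h, 37 °C), PCR-amplified and sequenced on an Illumina NextSeq500. Binding signal is the read frequency of each hexamer for a given factor divided by its frequency in the tag-only sample.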
# ELK1 = biological target: T2, ELK1 (Homo sapiens, UniProt P19419 1-428)
# T2 sequence: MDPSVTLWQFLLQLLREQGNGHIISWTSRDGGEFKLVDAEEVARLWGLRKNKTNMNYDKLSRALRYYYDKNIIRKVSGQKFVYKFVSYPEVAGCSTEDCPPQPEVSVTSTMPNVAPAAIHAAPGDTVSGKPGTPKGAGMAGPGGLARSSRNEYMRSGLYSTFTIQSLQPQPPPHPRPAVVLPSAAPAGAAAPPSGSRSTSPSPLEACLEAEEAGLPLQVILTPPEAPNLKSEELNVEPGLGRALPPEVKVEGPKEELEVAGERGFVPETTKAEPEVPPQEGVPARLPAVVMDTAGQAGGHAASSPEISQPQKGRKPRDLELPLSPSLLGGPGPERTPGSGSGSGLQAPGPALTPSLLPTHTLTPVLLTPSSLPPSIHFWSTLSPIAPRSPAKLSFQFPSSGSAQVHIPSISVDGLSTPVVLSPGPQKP
# Summary of the method: as §1
# GABPA = biological target: T3, GABPA (Homo sapiens, UniProt Q06546 1-454)
# T3 sequence: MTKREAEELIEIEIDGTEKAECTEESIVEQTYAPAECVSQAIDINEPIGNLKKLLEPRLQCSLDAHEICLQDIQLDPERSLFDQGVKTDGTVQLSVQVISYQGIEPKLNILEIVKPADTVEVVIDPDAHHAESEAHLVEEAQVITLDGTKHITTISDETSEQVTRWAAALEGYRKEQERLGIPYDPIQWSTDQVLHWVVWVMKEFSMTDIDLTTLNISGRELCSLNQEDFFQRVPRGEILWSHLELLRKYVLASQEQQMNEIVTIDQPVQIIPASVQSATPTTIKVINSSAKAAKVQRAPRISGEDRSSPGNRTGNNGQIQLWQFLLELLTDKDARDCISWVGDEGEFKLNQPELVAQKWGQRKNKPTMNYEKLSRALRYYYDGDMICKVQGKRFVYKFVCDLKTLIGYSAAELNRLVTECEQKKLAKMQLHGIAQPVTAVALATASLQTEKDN
# Summary of the method: as §1
# ERG = biological target: T4, ERG (Homo sapiens, UniProt P11308 1-479)
# T4 sequence: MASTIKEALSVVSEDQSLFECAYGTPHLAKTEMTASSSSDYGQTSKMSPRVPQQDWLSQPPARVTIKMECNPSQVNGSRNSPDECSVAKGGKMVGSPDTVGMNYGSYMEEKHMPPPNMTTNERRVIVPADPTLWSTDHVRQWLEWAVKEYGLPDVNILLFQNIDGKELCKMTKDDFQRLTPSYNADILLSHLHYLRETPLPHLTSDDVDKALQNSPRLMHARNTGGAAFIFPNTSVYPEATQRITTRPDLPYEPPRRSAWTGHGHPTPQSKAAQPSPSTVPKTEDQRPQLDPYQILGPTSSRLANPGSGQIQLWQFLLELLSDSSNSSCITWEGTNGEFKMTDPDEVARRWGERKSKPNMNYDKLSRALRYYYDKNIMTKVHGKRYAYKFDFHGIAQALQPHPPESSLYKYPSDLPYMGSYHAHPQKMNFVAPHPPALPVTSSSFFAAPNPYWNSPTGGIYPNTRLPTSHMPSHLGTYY
# Summary of the method: as §1
# ELF1 = ELF1 (Homo sapiens, UniProt P32519 1-619)
# ELF1, sequence (P32519 whole entry): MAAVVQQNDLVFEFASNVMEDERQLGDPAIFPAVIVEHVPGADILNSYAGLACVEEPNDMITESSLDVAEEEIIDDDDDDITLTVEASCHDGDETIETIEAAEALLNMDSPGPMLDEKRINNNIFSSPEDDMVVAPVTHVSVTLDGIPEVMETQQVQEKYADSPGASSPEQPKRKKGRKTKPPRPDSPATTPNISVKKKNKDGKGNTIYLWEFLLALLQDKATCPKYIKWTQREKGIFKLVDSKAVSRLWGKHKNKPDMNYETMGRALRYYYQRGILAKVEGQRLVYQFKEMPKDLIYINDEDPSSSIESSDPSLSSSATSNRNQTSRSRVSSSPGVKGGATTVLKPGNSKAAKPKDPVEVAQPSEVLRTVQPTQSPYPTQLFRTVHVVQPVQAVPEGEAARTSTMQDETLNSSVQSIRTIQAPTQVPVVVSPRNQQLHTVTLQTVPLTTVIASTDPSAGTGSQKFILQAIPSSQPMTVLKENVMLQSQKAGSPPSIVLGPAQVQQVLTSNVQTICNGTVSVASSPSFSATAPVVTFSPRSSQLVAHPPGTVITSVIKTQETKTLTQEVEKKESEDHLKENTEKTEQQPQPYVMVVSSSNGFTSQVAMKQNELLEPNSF
# Summary of the method: as §1
# EHF = biological target: T5, EHF (Homo sapiens, UniProt Q9NZC4 1-300)
# T5 sequence: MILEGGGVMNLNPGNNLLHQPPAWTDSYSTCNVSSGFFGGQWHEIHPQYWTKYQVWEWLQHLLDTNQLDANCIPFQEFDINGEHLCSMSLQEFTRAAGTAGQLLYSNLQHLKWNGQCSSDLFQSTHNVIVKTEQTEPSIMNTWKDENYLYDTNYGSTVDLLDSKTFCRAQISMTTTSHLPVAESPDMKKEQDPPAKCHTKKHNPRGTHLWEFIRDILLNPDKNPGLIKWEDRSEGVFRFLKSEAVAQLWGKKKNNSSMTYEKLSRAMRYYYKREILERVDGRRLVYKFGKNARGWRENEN
# Summary of the method: as §1
# SPI1 = SPI1 (Homo sapiens, UniProt P17947 1-270)
# Summary of the method: as §1
# SPIB = SPIB (Homo sapiens, UniProt Q01892 1-262)
# SPIB, sequence (Q01892 whole entry): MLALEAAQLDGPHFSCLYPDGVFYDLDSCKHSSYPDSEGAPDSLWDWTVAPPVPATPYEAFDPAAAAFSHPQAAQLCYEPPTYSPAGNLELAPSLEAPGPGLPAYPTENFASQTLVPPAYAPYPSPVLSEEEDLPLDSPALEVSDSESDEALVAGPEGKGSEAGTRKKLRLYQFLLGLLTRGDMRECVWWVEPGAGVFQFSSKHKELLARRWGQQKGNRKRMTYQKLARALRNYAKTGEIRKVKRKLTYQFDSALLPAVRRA
# Summary of the method: as §1
# ELK3 = biological target: T6, ELK3 (Homo sapiens, UniProt P41970 1-407)
# T6 sequence: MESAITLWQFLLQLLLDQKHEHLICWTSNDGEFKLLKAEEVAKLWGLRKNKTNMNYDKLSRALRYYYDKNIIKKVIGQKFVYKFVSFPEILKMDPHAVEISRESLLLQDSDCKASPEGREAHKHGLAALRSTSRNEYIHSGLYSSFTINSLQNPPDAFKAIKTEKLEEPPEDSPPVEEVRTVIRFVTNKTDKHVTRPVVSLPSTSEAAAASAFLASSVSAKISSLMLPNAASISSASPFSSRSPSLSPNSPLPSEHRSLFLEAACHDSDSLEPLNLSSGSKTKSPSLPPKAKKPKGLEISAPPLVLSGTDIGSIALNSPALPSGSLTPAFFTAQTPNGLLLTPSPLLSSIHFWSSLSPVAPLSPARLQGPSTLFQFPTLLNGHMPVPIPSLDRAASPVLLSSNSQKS
# Summary of the method: as §1
sequence,measurement,setting,value
TCCCGC,binding signal,FLI1,"1.48 fold enrichment (6-mer frequency, TF over GST control)"
same,binding signal,ELK1,"1.53 fold enrichment (6-mer frequency, TF over GST control)"
same,binding signal,GABPA,"1.4 fold enrichment (6-mer frequency, TF over GST control)"
same,binding signal,ERG,"1.42 fold enrichment (6-mer frequency, TF over GST control)"
same,binding signal,ELF1,"1.47 fold enrichment (6-mer frequency, TF over GST control)"
same,binding signal,EHF,"1.52 fold enrichment (6-mer frequency, TF over GST control)"
same,binding signal,SPI1,"1.37 fold enrichment (6-mer frequency, TF over GST control)"
same,binding signal,SPIB,"1.48 fold enrichment (6-mer frequency, TF over GST control)"
same,binding signal,ELK3,"1.46 fold enrichment (6-mer frequency, TF over GST control)"
